40 compounds from PubChem BioAssay (Tox21) can be followed below.

Records with an inconclusive call do not appear. Values without a mark were called inactive. The source made the active and inactive calls. Calls come from the whole dose curve.
% is set by controls: 0 for no effect and ±100 for the full control effect; potency is the fitted concentration of half-maximal effect.

Sequence of Retinoic acid receptor RXR-alpha (Homo sapiens) (P19793 whole entry, looked up): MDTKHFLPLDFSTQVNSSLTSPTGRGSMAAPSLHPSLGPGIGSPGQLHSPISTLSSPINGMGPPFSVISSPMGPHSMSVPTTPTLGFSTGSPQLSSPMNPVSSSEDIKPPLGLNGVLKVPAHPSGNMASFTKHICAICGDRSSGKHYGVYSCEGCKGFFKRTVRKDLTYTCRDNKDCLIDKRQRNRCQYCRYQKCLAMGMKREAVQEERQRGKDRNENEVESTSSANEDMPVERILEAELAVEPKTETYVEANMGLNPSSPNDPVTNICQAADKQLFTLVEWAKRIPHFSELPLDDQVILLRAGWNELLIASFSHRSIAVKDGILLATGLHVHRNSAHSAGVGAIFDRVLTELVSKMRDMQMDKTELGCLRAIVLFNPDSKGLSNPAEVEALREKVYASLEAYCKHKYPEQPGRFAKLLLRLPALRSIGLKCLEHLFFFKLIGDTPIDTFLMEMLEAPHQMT

This assay addresses Retinoic acid receptor RXR-alpha (Homo sapiens) (UniProt P19793). Kind of assay: qHTS assay to identify small molecule agonists of the RXR signaling pathway (AID 1159527). Note: nearly all actives have a fitted effect of over 35% in size. The note with it: HEK293T RXRa-UAS-bla, beta-lactamase ratio, 16 h; series mostly up to 76.8 µM; activation: at the top concentration. From the text:
U.S. Tox21 Program National Center for Advancing Translational Sciences [NCATS] NIH Chemical Genomics Center [NCGC] U.S. Environmental Protection Agency [EPA] National Institutes of Environmental Health Sciences [NIEHS] National Toxicology Program [NTP] U.S. Food and Drug Administration [FDA] Tox21 Assay Overview: The Retinoid X receptor (RXR), a nuclear hormone receptor expressed in liver, spleen, placenta, epidermis, central nervous system. These receptors are able to form homo and heterodimers with other nuclear receptors and due to this heterodimerizing ability, RXR functions as master regulators producing diverse physiological effects. Three subtypes of RXR exist; alpha, beta and gamma. Retinoid X receptor alpha (RXR-alpha) has potential roles in metabolic signaling pathways, skin alopecia, dermal cysts, cardiac development, insulin sensitization etc. Therefore screening environmental chemicals on RXR-alpha signaling can be used for the studies focused on such therapeutic applications. For quantification of RXR-alpha ligands signaling, GeneBLAzer RXR alpha-UAS-bla HEK 293T (Life Technologies, Carlsbad, CA) cells containing a beta-lactamase reporter-gene under control of Retinoid X receptor-alpha response element were used to screen Tox21 10K library.
Tox21 Assay Protocol Summary: RXR-alpha HEK 293T cells were dispensed at 2,000 cells/6 uL of assay medium containing 2% charcoal-stripped FBS using a Multidrop Combi (ThermoFisher Scientific, Waltham, MA) dispenser. The assay was performed in black wall/clear-bottom 1536-well plates (Greiner Bio-One North America Inc. Monroe, NC). 9-cis retinoic acid was used as a positive control in the agonist mode screen. After the assay plates were incubated at 37 C and 5% CO2 for 5 hr, 23 nL of compounds dissolved in DMSO, positive controls or DMSO only were transferred to the assay plate by a Pintool station (Kalypsys, San Diego, CA). The assay plates were incubated at 37 C and 5% CO2 for 16 hr. One uL of LiveBLAzer B/G FRET substrate (Life Technologies) was added using a Flying Reagent Dispenser (Aurora Discovery, San Diego, CA) and the plates were incubated at room temperature for 2 hr. Fluorescence intensity (405 nm excitation, 460/530 nm emission) was measured using an Envision plate reader (PerkinElmer, Shelton, CT).
On the technique in general: Quantitative high-throughput screening tests each substance at several concentrations.
Turning to `CC(C)OCCO`, the “activation” value was 7.98%.
Regarding `Nc1nc(Cl)cc(Cl)n1`, the “activation” value was -5.51%.
As to `CCCC(=O)C(CC)Sc1ccoc1C` (stereo not given), the “activation” value is -2.16%.
In the case of `CC(=O)OC1CCC(C(C)(C)C)CC1` (stereo not given), the “activation” value was 0.823%.
In the case of `O=c1[nH]c(=O)c2cn[nH]c2[nH]1`, the “activation” value is -1.46%.
The same measure, in the same setting: for `N#Cc1cc(NC(=O)C(=O)O)c(Cl)c(NC(=O)C(=O)O)c1` the value was 2.52% [at 35.3 µM]; for `CCOC(=O)[C@H](CCc1ccccc1)N[C@H]1CS[C@H](c2cccs2)CN(CC(=O)O)C1=O`, 5.59% [at 35.3 µM].
With `CSC(=O)c1cccc2nnsc12`, the “activation” value was 9.08%.
Same read-out and setting: for `O=c1c(O)c(O)c1=O` the value was 0.752%; for `COc1cc2nc(N3CCN(C(=O)C4CCCO4)CC3)nc(N)c2cc1OC` (stereo not given), 10.4% [at 35.3 µM]; for `CCCCC(CC)COC(=O)CC#N` (stereo not given), -11.1%.
Same read-out and setting: as for `CC(CC(=O)Cl)CC(C)(C)C` (stereo not given), the figure is -1.17%.
The same measure, in the same setting: as for `CN(C)CCc1c[nH]c2ccc(C[C@H]3COC(=O)N3)cc12`, the figure is -2.74% [at 35.3 µM]; as for `C=CC(=O)CC`, 9.03%; as for `CCCCCCCCCCCCCC(=O)OCC`, 9.19%.
Regarding `COc1ccc(Cl)cc1C`, the “activation” value is 4.39%.
In the case of `CN(C)c1cc(NC(=O)CNC(C)(C)C)c(O)c2c1C[C@H]1C[C@H]3[C@H](N(C)C)C(=O)C(C(N)=O)=C(O)[C@@]3(O)C(=O)C1=C2O`, the “activation” value is 2.86% [at 35.3 µM].
Regarding `Cc1ccc(OC(=O)CC(C)C)cc1`, the “activation” value was 6.53%.
`Nc1ccc(C(=O)NCC(=O)O)cc1`: the “activation” value was 8.27% [at 35.3 µM].
`C/C=C(\C)C(=O)OC/C=C(\C)CCC=C(C)C`: the Potency was 21.9 µM (active).
Regarding `Cc1cc2c(cc1CC(=O)c1sccc1S(=O)(=O)Nc1onc(C)c1Cl)OCO2`, the “activation” value is -3.68% [at 35.3 µM].
Turning to `CCOc1ccccc1OCCN[C@H](C)Cc1ccc(OC)c(S(N)(=O)=O)c1`, the “activation” value is 5.96% [at 35.3 µM].
For `COC(=O)c1ccc(C(=O)O)cc1`, the “activation” value was 9.88%.
In the case of `C=CCN1CCc2nc(N)sc2CC1`, the “activation” value was 4.94% [at 35.3 µM].
`COCc1nnc(-c2ccc[n+]([O-])c2)n1-c1c(Cl)c(Cl)cc2[nH]c(=O)c(=O)[nH]c12`: the “activation” value was 17.2%.
Still for that read-out and setting: as for `Cc1ccc(Br)cc1`, the figure is 1.1%; as for `CCCCN1C(=O)c2ccccc2C1=O`, -1.85%; as for `CC(=O)SC[C@@H](C)C(=O)N1CCC[C@H]1C(=O)N[C@@H](Cc1ccccc1)C(=O)O`, 2.96% [at 35.3 µM].
With `C=CCOC(=O)CCCCCCCC`, the Potency was 17.5 µM (active).
Consider `Cc1ccc(O)c([N+](=O)[O-])c1`, for which the “activation” value is -18.2%.
On to `COc1cc(C(=O)NC2CCCNC2)cc(OC)c1OC` (stereo not given), for which the “activation” value was 6.61% [at 35.3 µM].
Consider `CCCCCCCCS(=O)(=O)O`, for which the “activation” value was -2.98%.
For `O=C(O)CCC(=O)Nc1ccc(S(=O)(=O)Nc2nccs2)cc1`, the “activation” value was 3.14% [at 35.3 µM].
With `CC(C)(C)C(=O)NCCCC(=O)O`, the “activation” value is 6.98% [at 35.3 µM].
As to `CC(=O)c1c(C)cc(C(C)(C)C)cc1C`, the “activation” value is 4.77%.
As for `CC/C=C\CCOC(=O)c1ccccc1`, the “activation” value is 6.14%.
`CCCCCCCCCCCCCCCCN(C)C`: the activation is 8.03% [at 6.98 µM].
For `CC(C)(C)OC(=O)c1ccccc1C(=O)O`, the “activation” value is 4.99%.
For the compound `CC(C)C(C)C`, the “activation” value is 1.79%.
In the case of `CC(C)(Sc1cc(C(C)(C)C)c(O)c(C(C)(C)C)c1)Sc1cc(C(C)(C)C)c(O)c(C(C)(C)C)c1`, the “activation” value is -0.184% [at 35.3 µM].
